Over roughly 33,000 sequences, “E-score (-0.5 to 0.5)” has its median near -0.043; the highest 2% begin near 0.37. What follows is part of a selection rich in the highest values, with near analogues and random picks from the rest.
molecular target: T1, Upc2 (UniProt Q12151); assay: PBM E-score (8-mer binding enrichment) (E-score (-0.5 to 0.5)); higher = stronger / more preferred TF binding; conditions: protein concentration: 200 nM; construct: GST-full length
T1 sequence: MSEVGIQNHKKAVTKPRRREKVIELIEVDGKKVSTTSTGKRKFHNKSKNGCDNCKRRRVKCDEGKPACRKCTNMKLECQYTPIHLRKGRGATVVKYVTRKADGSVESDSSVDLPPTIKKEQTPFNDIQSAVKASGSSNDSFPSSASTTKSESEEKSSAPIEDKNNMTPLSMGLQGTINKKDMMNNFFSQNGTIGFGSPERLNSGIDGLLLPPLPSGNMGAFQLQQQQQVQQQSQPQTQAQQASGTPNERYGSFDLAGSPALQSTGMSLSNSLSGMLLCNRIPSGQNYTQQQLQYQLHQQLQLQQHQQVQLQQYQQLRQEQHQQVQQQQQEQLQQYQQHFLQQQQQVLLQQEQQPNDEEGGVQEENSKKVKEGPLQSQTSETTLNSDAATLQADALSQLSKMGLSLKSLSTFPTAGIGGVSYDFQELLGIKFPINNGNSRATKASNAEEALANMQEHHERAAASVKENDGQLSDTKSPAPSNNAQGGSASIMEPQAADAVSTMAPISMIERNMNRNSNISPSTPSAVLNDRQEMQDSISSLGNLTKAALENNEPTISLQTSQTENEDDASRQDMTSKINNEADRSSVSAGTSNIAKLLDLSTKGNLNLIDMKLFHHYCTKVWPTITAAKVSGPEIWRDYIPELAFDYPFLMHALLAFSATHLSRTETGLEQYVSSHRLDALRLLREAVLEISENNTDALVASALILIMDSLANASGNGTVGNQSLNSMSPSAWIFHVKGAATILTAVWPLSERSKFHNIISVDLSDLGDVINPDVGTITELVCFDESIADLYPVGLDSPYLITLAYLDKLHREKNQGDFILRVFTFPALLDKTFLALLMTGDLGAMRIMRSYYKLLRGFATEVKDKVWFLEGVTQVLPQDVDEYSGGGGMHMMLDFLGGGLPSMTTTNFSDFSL
Method: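 Universal 'all 10-mer' protein binding microarrays (Agilent AMADID 015681) probed with GST-tagged S. cerevisiae TFs (full-length or DBD) made by in vitro transcription/translation (PURExpress), about 100-200 nM. Bound TF was detected with fluorescent anti-GST. Each ungapped 8-mer (which stands for itself and its reverse complement) is scored by the PBM enrichment score (E-score), a modified Wilcoxon-Mann-Whitney statistic from -0.5 to +0.5, computed with the Universal PBM Analysis Suite. Scale: above 0.35 generally sequence-specific binding.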

Sequence	PBM E-score
GAACGACC	0.429
ACGACAGG	0.359
CAGGTACA	-0.226
CACGACTA	-0.0651
CGTCGTAC	0.474
ATGTACGC	0.187
CGTTCGTA	0.45
TCGCAAAA	0.216
AGACGAAG	0.0695
GAACGAAC	0.441
ATGTCTTG	-0.0852
ATCTAATC	-0.0686
CTAATGTC	-0.171
GCACGTTA	0.182
CGTTAAAG	0.4
CTCGCTCC	0.313
ACCCTCGT	0.419
GGAAGAAA	-0.136
AAGGTACC	-0.0716
CGTACCGA	0.398
CATAAACC	-0.075
TGCAAGAA	-0.0985
GATGATAC	0.0998
AGACGACA	0.104
GAATCGTC	0.052

Sequence	PBM E-score
ATGGTGGG	-0.278
CCGAAAAA	0.0605
AATAAACA	0.0907
CGTTCGAA	0.221
CATACGAA	0.466
CTTCTCGA	-0.187
ACCGATAG	-0.0483
ACGTACCA	0.255
ATTTAACG	0.387
ATCGCATA	0.318
AACGATTC	0.393
AGCCAATC	-0.0383
CGAAACCA	0.201
ATGTACTA	0.0361
GCTAAACC	0.03
CAAACGAC	0.464
CTTACGCA	0.146
CCAAACGG	0.365
GGGGGCGA	-0.119
AGTTTCAT	0.0688
ACGACGCA	0.389
GTAATGAC	0.109
CGTAACGA	0.374
CCTTCCAA	-0.216
ACGTCTTC	0.0586

Sequence	PBM E-score
AATAGCCT	-0.081
AAACGGTC	0.344
ATATACAC	0.193
AGCCGTAG	-0.0316
CGCGTTTC	0.0838
AACGAAGA	0.424
CTATACCC	0.0307
AAACGTAC	0.33
ACCGTACA	0.39
AGTTCAAG	0.129
CCTAGTGA	-0.174
AAAGCGAG	0.217
CGCTCGGA	0.163
AGTACAGA	-0.0613
CCGTAAAG	0.395
AGAGCATA	-0.0221
ACACTGCA	-0.0747
AGCAGAAG	-0.255
CGTACAAA	0.421
ACCATACA	-0.0345
AAGATTGT	0.00873
GTCGGTTA	0.337
GATTCCCC	-0.214
GGTATACA	-0.0256
CTTATGCC	-0.0216

Sequence	PBM E-score
GCGAACCA	0.164
CAAGACAA	-0.0401
ACGAAACA	0.339
AGCATTAT	-0.183
AACACAGA	-0.00201
ATAGTATG	0.0124
CCGTACCA	0.368
CCTAAACC	0.0842
GTAAACGA	0.491
AGTTCAGC	-0.205
ATTGAACA	-0.0652
GAGTACGA	0.375
GACGAGGC	0.0687
AGATACGG	0.307
ATCTCGTG	0.124
AGACCCCA	-0.148
CAGGTACG	0.396
ATTTCGTA	0.431
CGTAAACG	0.473
TTGTAAAA	0.0751
AGACGAGA	0.184
GAAATGTC	-0.0124
ACGACTCA	0.29
CGTAAAAC	0.389
CACCCTTC	-0.0111

Sequence	PBM E-score
CATAATCC	-0.0711
GTGTCGTA	0.44
ATCGTAAT	0.287
CGTATGAG	0.415
CGACTCTA	0.0472
AATGGAGT	-0.266
CCGATACC	-0.00432
CGAACGGA	0.223
AAACCAAA	0.118
TCATACCA	-0.0495
GCCGTTCA	0.31
GAACGATA	0.402
AGGCGTGC	-0.0583
GAAACGGC	0.187
CACGATCG	0.125
CATCGTTA	0.324
CACACGAG	0.155
ACCACCTG	-0.0336
CTCGGCGC	0.069
ATAGTACA	0.149
ACTCGACA	0.0576
ACATACGA	0.476
AAAGAGGT	-0.182
ACCGATCT	-0.0555
ACCGTTTA	0.458

Sequence	PBM E-score
CATCACTA	-0.183
CTCTACGA	0.409
GCTGAGAC	-0.203
AAGGACAT	0.0482
ACACGGAG	-0.0181
ATCGCTTA	0.364
AGCGTAAT	-0.0565
ATAACGAA	0.197
ACGAGCTA	0.394
GTTAAAAA	0.11
ATGGAGCA	-0.0645
TGACGACA	0.0658
GATTCGCA	0.131
CTGTCGTA	0.447
CAGTCGCC	-0.196
CTGTACAA	0.0214
CGTACCGC	0.416
AAGGAAAG	-0.171
AGAACGAG	0.42
CTCTTGCC	-0.16
AATCGAGT	0.0695
GCTTAGCA	-0.00347
GAGTAGGC	-0.18
CCTGTACG	0.436
CACTGTGC	-0.118

Sequence	PBM E-score
CTACCGTA	0.301
CGCCGTTC	0.339
ATCGAGAT	-0.0275
ACATCGTC	-0.00985
ATCGTTAC	0.264
CATTTAGC	-0.0255
GACGACAC	-0.079
GCTCCACC	-0.0776
ATCGGTTA	0.333
AAACGGAT	0.37
AACAAACG	0.353
GGCTTTTA	-0.157
AAAATCCT	0.0605
TAATCGGA	0.155
GCGAGCGA	0.226
CATCGTAA	0.389
ACGAGTAG	0.368
CCAACGAA	0.109
AAGGAACG	0.347
CGTACGTA	0.364
CACGAAGG	0.00451
ACGTTCAA	0.238

From the supplement of paper PMC3334620
